Assay [1] can be described thus: qHTS assay to identify small molecule antagonists of the androgen receptor (AR) signaling pathway using the MDA cell line in the presence of 0.5 nM R1881 - cell viability counter screen (AID 1259242). Note: nearly all actives have a fitted effect of over 45% in size. Note: potency is the fitted concentration of half-maximal effect. The method, boiled down:
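Concentration-response screen of compounds for toxicity in MDA-kb2 reporter cells: 16 hr at 37C with 0.5 nM R1881, endpoint live-cell protease fluorescence measured in the reporter wells.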

The target of assay [2] is Estrogen receptor (Homo sapiens) (UniProt P03372). Briefly: qHTS assay to identify small molecule antagonists of the estrogen receptor alpha (ER-alpha) signaling pathway using the BG1 cell line in the presence of 0.1 nM 17-beta-estradiol (AID 1259244). Note: nearly all actives have a fitted effect of over 50% in size. Note: potency is the fitted concentration of half-maximal effect. The method, boiled down: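 Compounds were tested against 0.1 nM (final) 17beta-estradiol in VM7Luc4E2 cells, which express full-length ER-alpha and an ERE-luciferase reporter; luminescence was recorded following 22 h exposure.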
Chain of Estrogen receptor (Homo sapiens) (P03372 whole entry, looked up): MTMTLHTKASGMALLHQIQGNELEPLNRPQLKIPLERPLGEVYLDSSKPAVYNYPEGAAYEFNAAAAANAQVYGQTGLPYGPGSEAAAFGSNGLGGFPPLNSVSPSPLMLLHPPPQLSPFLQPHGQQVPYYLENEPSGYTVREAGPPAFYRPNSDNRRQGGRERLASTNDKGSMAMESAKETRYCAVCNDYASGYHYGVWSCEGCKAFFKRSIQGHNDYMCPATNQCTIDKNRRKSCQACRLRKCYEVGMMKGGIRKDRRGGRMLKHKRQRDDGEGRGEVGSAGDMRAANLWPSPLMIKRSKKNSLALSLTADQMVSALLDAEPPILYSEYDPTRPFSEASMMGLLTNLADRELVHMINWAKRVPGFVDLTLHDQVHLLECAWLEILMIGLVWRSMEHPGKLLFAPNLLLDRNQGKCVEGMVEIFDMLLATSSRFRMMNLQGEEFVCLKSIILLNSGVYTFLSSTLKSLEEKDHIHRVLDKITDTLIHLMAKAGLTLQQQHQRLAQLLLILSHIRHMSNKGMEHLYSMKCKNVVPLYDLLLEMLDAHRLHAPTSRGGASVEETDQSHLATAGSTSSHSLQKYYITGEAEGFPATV

The nature of assay [3]: qHTS assay to identify small molecule HDAC inhibitors - cell viability counter screen (AID 1259365). Note: nearly all actives have a fitted effect of over 50% in size. Note: potency is the fitted concentration of half-maximal effect. Put shortly:
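HCT-116 (wild type), 1,500 cells/well, overnight 37C/5% CO2; compound in DMSO 2hr; CellTiter-Glo 30min RT; luminescence read.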

Assay [4] in a line: qHTS assay to identify small molecule agonists of the sonic hedgehog signaling (Shh) pathway - cell viability counter screen (AID 1259366). Note: nearly all actives have a fitted effect of over 50% in size. Note: potency is the fitted concentration of half-maximal effect. The method, boiled down:
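CellTiter-Fluor fluorescence read-out, 1 hr at 37C, added after 23hr compound exposure. Cells: 3T3 Gli1-Luc, an NIH/3T3 clone with stably integrated Gli1-Luc reporter, plated 4hr before compound.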

Assay [5] in a line: qHTS assay to identify small molecule antagonists of the sonic hedgehog signaling (Shh) pathway - cell viability counter screen (AID 1259367). Note: nearly all actives have a fitted effect of over 55% in size. Note: potency is the fitted concentration of half-maximal effect. The method, boiled down:
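Cytotoxicity was assessed in parallel with Shh reporter activity by measuring live-cell protease fluorescence (CellTiter-Fluor) in NIH/3T3 cells stably carrying Gli1-Luc, treated with compound under conditioned medium stimulation for 23 hr plus 1 hr reagent incubation.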

Assay [6] is described as follows: qHTS assay to identify small molecule agonists of the sonic hedgehog signaling (Shh) pathway (AID 1259368; calls by dose curve;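 note: NIH/3T3-derived 3T3Gli1-Luc cells carrying a stable Gli1-driven firefly luciferase reporter; series mostly up to about 92 µM; nearly all actives have a fitted effect of over 15% in size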). The method, boiled down:
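Hedgehog pathway agonism scored by increased firefly luciferase luminescence in 3T3Gli1-Luc cells treated 24 hr at 37 C; detection used a 30 min room-temperature reagent incubation.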

Assay [7] in a line: qHTS assay to identify small molecule antagonists of the sonic hedgehog signaling (Shh) pathway (AID 1259369; calls by dose curve; note: nearly all actives have a fitted effect of over 45% in size; note: potency is the fitted concentration of half-maximal effect). The method, boiled down: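 NIH/3T3 stable Gli1-Luc clone, 2,000 cells/well, 4hr settle; cpd + conditioned medium 24hr; Luc reagent 30min RT; luminescence.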
Assay [8] is described as follows: qHTS assay to identify small molecule antagonists of the estrogen receptor beta (ER-beta) signaling pathway - cell viability counter screen (AID 1259382). Note: nearly all actives have a fitted effect of over 55% in size. Note: potency is the fitted concentration of half-maximal effect. Put shortly:
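Readout: luminescence, CellTiter-Glo, same wells as bla assay. System: ER-beta-UAS-bla GripTite HEK293T, 2% charcoal-stripped FBS. Exposure: compounds plus 1nM 17-beta-estradiol, 16 hr, 37C.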

Assay [9] concerns the target Estrogen receptor (Homo sapiens) (UniProt P03372). As to the kind of experiment: qHTS assay to identify small molecule agonists of the estrogen receptor alpha (ER-alpha) signaling pathway in the presence of an antagonist (AID 1259383; calls by dose curve; note: top concentration of the series differs between compounds; nearly all actives have a fitted effect of over 15% in size). The method, boiled down:
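Quantitative HTS confirmation: compounds titrated at 15 concentrations onto estrogen-deprived VM7Luc4E2 cells carrying a four-ERE luciferase construct, with ICI-182,780 present at 10.0nM final. Signal is luminescence after 22hr exposure.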

The nature of assay [10]: qHTS assay to identify small molecule agonists or antagonists of the thyroid stimulating hormone receptor (TSHR) signaling pathway - wild type cell line counter screen (AID 1259384; calls by dose curve). Put shortly:
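Wild-type HEK293 cells were plated 18 h at 37 C/5% CO2, pin-dosed with compound plus Ro20-1724 medium, held 30 min at room temperature, then given cAMP-d2 and anti-cAMP-cryptate; fluorescence was read after 1 h. Fifteen concentrations, triplicate.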

Assay [11] deals with Thyrotropin receptor (Homo sapiens) (UniProt P16473). Briefly: qHTS assay to identify small molecule antagonists of the thyroid stimulating hormone receptor (TSHR) signaling pathway (AID 1259385; calls by dose curve; note: nearly all actives have a fitted effect of over 20% in size; note: potency is the fitted concentration of half-maximal effect). Put shortly:
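TSHR-HEK293 cells were plated and held 18 h at 37C/5% CO2, then given compound plus Ro20-1724 and stimulated with TSH at 1.5 ng/mL final. After 30 min at room temperature, cAMP was detected with cAMP-d2/anti-cAMP-cryptate (1 h) by fluorescence.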

The nature of assay [12]: qHTS assay to identify small molecule agonists of the estrogen receptor alpha (ER-alpha) signaling pathway in the presence of an antagonist - cell viability counter screen (AID 1259386).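 Note: cells exposed to compounds for 22 h at 37 °C before the viability read; nearly all actives have a fitted effect of over 30% in size.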 Note: potency is the fitted concentration of half-maximal effect. Put shortly: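 The test measures whether compounds kill ER-alpha reporter cells (VM7Luc4E2) under antagonist co-treatment (ICI-182,780, 10.0nM). Fluorescence from CellTiter-Fluor is read after a 22hr exposure.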

A short description of assay [13]: qHTS assay to identify small molecule agonists of the androgen receptor (AR) signaling pathway in the presence of an antagonist - cell viability counter screen (AID 1259379). Note: nearly all actives have a fitted effect of over 25% in size. Note: potency is the fitted concentration of half-maximal effect. Put shortly:
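MDA-kb2 viability measured by CellTiter-Fluor fluorescence in the same wells as the luciferase signal; nilutamide 3.0uM final; 15-point compound titration; 16 hr at 37C.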

A short description of assay [14]: qHTS assay to identify small molecule agonists of the estrogen receptor beta (ER-beta) signaling pathway - cell viability counter screen (AID 1259380). Note: nearly all actives have a fitted effect of over 30% in size. Note: potency is the fitted concentration of half-maximal effect. The method, boiled down:
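Measured: luminescence from CellTiter-Glo after 30 min at room temperature, added to wells already read for the LiveBLAzer FRET reporter (2 hr substrate); ER-beta-UAS-bla HEK293T cells had 16 hr compound treatment at 37C, 5% CO2.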

Assay [15] is described as follows: qHTS assay to identify small molecule HDAC inhibitors (AID 1259364).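 Note: wild-type HCT-116 cells with endogenous class I/II HDAC activity; top concentration of the series differs between compounds; nearly all actives have a fitted effect of over 45% in size.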 Put shortly: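 Screening used wild-type human colon HCT-116 cells incubated overnight, dosed with compounds for 2 hours, and assayed with a homogeneous luminogenic HDAC I/II reagent for 30 minutes at room temperature.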
The target in assay [16] is Estrogen receptor beta (Homo sapiens) (UniProt Q92731). As to the kind of experiment: qHTS assay to identify small molecule agonists of the estrogen receptor beta (ER-beta) signaling pathway (AID 1259377; active = well fitted activation curve with a large enough effect in the signal ratio in the repeat runs, not every such curve was filed as active; the % refers to the signal ratio). The method, boiled down: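 Beta-lactamase reporter readout: fluorescence of LiveBLAzer B/G FRET substrate after 2 h at room temperature, following 16 h compound treatment of ER-beta-UAS-bla HEK293T cells at 37C in 2% charcoal-stripped FBS medium.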
Chain of Estrogen receptor beta (Homo sapiens) (Q92731 whole entry, looked up): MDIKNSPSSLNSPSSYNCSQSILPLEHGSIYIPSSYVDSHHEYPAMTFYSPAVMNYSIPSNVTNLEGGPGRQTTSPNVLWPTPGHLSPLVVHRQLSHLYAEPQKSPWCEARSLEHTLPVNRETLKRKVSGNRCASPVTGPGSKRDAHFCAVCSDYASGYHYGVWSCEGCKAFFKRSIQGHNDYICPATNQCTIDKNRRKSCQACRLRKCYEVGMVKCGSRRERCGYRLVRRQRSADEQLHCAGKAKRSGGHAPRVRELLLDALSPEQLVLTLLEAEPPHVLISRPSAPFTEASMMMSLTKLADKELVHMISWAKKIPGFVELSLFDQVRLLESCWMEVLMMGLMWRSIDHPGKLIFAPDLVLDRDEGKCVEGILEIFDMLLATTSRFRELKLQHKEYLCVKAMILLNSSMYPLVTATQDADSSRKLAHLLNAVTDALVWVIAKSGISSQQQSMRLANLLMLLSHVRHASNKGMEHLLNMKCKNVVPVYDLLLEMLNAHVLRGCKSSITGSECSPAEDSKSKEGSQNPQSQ

The target is the same in assay [17]. Briefly: qHTS assay to identify small molecule antagonists of the estrogen receptor beta (ER-beta) signaling pathway (AID 1259378; active = well fitted inhibition curve with a large enough effect in the signal ratio in the repeat runs, not every such curve was filed as active; the % refers to the signal ratio). The method, boiled down: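 ER-beta-UAS-bla HEK293T (GripTite) cells in 2% charcoal-stripped FBS medium were preincubated 6 hr at 37C, dosed with compound, then stimulated with 1 nM E2 (final) for 16 hr; beta-lactamase reporter read by B/G FRET fluorescence after 2 hr substrate loading.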

The target of assay [18] is Androgen receptor (Homo sapiens) (UniProt P10275). As to the kind of experiment: qHTS assay to identify small molecule agonists of the androgen receptor (AR) signaling pathway in the presence of an antagonist (AID 1259381; calls by dose curve; note: nearly all actives have a fitted effect of over 15% in size). Put shortly: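 Luminescent ONE-Glo read, 30min at room temperature, follows 16hr compound exposure (15 concentrations) of MDA-kb2 cells at 37C, 0% CO2, with nilutamide added at 3.0uM final.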
Chain of Androgen receptor (Homo sapiens) (P10275 whole entry, looked up): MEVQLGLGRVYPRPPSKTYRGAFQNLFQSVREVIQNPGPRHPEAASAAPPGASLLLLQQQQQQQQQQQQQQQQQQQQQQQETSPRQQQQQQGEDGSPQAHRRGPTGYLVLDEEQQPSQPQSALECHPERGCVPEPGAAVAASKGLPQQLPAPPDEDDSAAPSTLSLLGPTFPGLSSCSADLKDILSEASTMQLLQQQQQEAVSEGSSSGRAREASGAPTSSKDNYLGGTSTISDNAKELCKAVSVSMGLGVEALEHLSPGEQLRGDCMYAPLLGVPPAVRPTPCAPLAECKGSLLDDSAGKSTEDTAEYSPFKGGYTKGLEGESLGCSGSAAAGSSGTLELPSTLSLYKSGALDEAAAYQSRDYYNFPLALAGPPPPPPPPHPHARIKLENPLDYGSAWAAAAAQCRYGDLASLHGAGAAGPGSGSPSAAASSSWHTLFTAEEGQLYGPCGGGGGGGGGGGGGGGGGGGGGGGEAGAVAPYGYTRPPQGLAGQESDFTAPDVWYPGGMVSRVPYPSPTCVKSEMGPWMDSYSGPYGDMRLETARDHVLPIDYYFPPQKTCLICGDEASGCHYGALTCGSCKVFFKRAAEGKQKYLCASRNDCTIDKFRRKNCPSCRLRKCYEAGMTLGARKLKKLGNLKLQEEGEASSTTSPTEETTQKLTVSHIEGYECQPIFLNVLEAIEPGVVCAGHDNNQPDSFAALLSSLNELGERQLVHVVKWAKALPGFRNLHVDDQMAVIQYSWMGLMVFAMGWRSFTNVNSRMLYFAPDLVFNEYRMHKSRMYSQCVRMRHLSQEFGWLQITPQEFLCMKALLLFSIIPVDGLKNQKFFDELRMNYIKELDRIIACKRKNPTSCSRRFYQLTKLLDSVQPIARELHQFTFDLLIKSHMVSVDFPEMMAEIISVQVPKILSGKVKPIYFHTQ

Records with an inconclusive call do not appear. Activity calls are given as the source filed them. Unless noted, calls come from the whole dose curve; as a rule, active = well fitted curve in the direction sought with a large enough effect in the repeat runs; inconclusive = weak or mixed curves; inactive = no such curve, though single readings can be large; an effect the other way counts as inactive or inconclusive.

The values below come from PubChem BioAssay (Tox21).

Chain of Thyrotropin receptor (Homo sapiens) (P16473 whole entry, looked up): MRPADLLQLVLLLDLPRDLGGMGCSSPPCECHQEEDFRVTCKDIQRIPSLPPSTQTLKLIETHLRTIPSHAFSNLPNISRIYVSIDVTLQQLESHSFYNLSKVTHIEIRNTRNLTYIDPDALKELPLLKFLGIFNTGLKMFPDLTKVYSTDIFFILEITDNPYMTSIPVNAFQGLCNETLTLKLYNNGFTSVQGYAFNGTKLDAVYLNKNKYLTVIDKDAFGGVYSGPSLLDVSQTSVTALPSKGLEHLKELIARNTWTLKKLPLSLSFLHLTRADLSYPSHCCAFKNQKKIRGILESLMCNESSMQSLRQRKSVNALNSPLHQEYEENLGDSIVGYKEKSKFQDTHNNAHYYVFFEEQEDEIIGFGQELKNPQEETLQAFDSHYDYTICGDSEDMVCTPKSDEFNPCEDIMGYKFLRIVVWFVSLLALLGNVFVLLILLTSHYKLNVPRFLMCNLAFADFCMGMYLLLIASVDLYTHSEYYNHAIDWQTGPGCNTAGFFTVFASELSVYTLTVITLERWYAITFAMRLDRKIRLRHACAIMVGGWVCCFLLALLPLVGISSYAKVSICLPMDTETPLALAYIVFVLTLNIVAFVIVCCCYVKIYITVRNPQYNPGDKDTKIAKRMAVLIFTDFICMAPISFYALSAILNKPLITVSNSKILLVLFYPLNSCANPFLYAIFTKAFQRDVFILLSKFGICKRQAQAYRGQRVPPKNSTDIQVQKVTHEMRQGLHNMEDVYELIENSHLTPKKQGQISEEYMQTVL

On to `Nc1ccccc1O`, for which the Potency entry in [1], in assay [3], in assay [6], in [8], in assay [9] and in assay [11] was “inactive” each time. Moreover, the Potency is 30.2 µM (active) in assay [2]; 24 µM (active) in [4]; 19.1 µM (active) in [5]; 6.77 µM (active) in [7]; 67.7 µM (active) in assay [12]. The result in assay [10] was inactive.

For the compound `CCC(C)(C)C1CCCCC1OC(C)=O` (stereo unspecified), the Potency entry in [1], in assay [2], in [3], in [4], in assay [5] and in assay [6] was “inactive” each time. For the same compound, the Potency result in assay [7], in assay [13], in assay [14], in [8], in [9] and in assay [11] was “inactive” throughout. The Potency result in assay [12] was “inactive”. Further, the result in [10] was inactive.

As to `N#CC1(c2ccc(F)cc2)CCC(=O)CC1`, the Potency entry in assay [1], in assay [2], in [15], in assay [3], in assay [4] and in [5] was “inactive” each time. In addition, the Potency result in assay [7], in assay [16], in [17], in assay [13], in [14] and in assay [18] was “inactive” in each case. The Potency result in assay [8], in assay [9], in assay [11] and in assay [12] was “inactive” in each case. The outcome in [10] was inactive.

With `CC1=NC(C)OC1C` (stereo unspecified), the Potency entry in assay [1], in [2], in assay [15], in [3], in [4] and in assay [6] was “inactive” each time. Further, the Potency entry in assay [13], in assay [14], in assay [18], in [8], in [9] and in assay [11] was “inactive” throughout. Moreover, in assay [12], the Potency entry is “inactive”. In assay [10], the result was inactive.

Take `NNc1nc(-c2ccccc2)cs1`: the Potency result in [1], in assay [2], in assay [3], in [4], in assay [5] and in [7] was “inactive” throughout. Further, the Potency result in assay [16] and in assay [9] was “inactive” in each case. Further, the Potency was 25 µM (active) in assay [14] and 56 µM (active) in assay [12].

With `c1cc(C(c2ccc(OCC3CO3)cc2)c2ccc(OCC3CO3)cc2)ccc1OCC1CO1` (stereo unspecified), the Potency result in assay [1], in assay [2], in assay [15], in assay [3], in [6] and in assay [13] was “inactive” each time. Further, the Potency result in assay [18], in [8], in assay [9] and in assay [12] was “inactive” in each case. In addition, the Potency in assay [4] is 61.1 µM (active); in [7], 54.5 µM (active). In addition, in assay [10], the compound was called inactive.

On to `CNC(=O)c1ccccc1`, for which the Potency entry in assay [1], in [2], in [15], in assay [3], in assay [4] and in assay [5] was “inactive” each time. In addition, the Potency entry in assay [6], in assay [16], in assay [13], in assay [9], in assay [11] and in assay [12] was “inactive” in each case. The call in [10] was inactive.

With `CCCCCCCC[P+](CCCCCCCC)(CCCCCCCC)CCCCCCCC`, the Potency was 4.3 µM (active) in [1]; 0.43 µM (active) in [2]; 34.2 µM (active) in assay [3]; 12.1 µM (active) in [4]; 17.1 µM (active) in assay [5]; 2.42 µM (active) in assay [13]. For the same compound, the Potency is 10.8 µM (active) in assay [8], 68.2 µM (active) in assay [11] and 2.71 µM (active) in assay [12]. The Potency entry in assay [15], in assay [6] and in [9] was “inactive” throughout. Further, the compound was classed as inactive in assay [10].
